Results filed as inconclusive are left out. A call without a number means that no potency is given here. Values without a mark were called inactive. Active and inactive are the calls of the source. Calls come from the whole dose curve; as a rule, active = well fitted curve in the direction sought with a large enough effect in the repeat runs; inconclusive = weak or mixed curves; inactive = no such curve, though single readings can be large; an effect the other way counts as inactive or inconclusive.
Key:
[1] = qHTS RealTime-Glo MT Cell Viability Assay in HepG2 cells - 40 hour (AID 1224870); note: nearly all actives have a fitted effect of over 50% in size
Summary of the method: (§1)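 HepG2 cells mixed with RealTime-Glo MT reagents (NanoLuc plus cell-permeant prosubstrate) were seeded at 600 cells/well, incubated 5 h at 37 C/5% CO2, then pinned with compounds in DMSO; nonlytic luminescence tracked viability during 40 h treatment.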

[2] = A CellTox Green Cytotoxicity Assay to monitor cytotoxicity in HEK293 cells - 40 hour (AID 1224871); note: nearly all actives have a fitted effect of over 45% in size
Summary of the method: (§2)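 HEK293 cells premixed with CellTox Green dye were seeded at 600 cells/well and left 5 h at 37 C/5% CO2 before pin transfer of 23 nL compound in DMSO. Fluorescence from dye bound to dead-cell DNA was read during 40 h treatment.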

[3] = qHTS RealTime-Glo MT Cell Viability Assay in HEK293 cells - 16 hour (AID 1224872); note: nearly all actives have a fitted effect of over 50% in size; note: potency is the fitted concentration of half-maximal effect
Summary of the method: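 Nonlytic real-time viability readout: viable cells convert prosubstrate to NanoLuc substrate, giving luminescence proportional to live cell number. HEK293, 600 cells/well, compound added after 5 h, continuous culture at 37 C.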

[4] = qHTS RealTime-Glo MT Cell Viability Assay in HepG2 cells - 8 hour (AID 1224873); note: nearly all actives have a fitted effect of over 55% in size
Summary of the method: as §1

[5] = qHTS RealTime-Glo MT Cell Viability Assay in HEK293 cells - 40 hour (AID 1224874); conditions: RealTime-Glo luminescence; max response: stronger effect = lower value; note: nearly all actives have a fitted effect of over 50% in size; note: potency is the fitted concentration of half-maximal effect
Summary of the method: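 HEK293 cells mixed with RealTime-Glo reagents (NanoLuc plus cell-permeant prosubstrate) at 600 cells/well, preincubated 5 h at 37 C/5% CO2, then given 23 nL compound in DMSO. Nonlytic luminescence from viable cells was read at 0, 8, 16, 24, 32 and 40 h.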

[6] = A CellTox Green Cytotoxicity Assay to monitor cytotoxicity in HEK293 cells - 24 hour (AID 1224875); note: series mostly up to about 77 µM; nearly all actives have a fitted effect of over 45% in size
Summary of the method: as §2

[7] = A CellTox Green Cytotoxicity Assay to monitor cytotoxicity in HepG2 cells - 16 hour (AID 1224876); note: nearly all actives have a fitted effect of over 45% in size
Summary of the method: (§3)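 HepG2 cells were seeded together with the CellTox Green dye at 600 cells/well, left 5 h at 37 C/5% CO2, then given compounds in DMSO. Fluorescence from dye bound to dead-cell DNA was read repeatedly over 40 h of treatment at 37 C.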

[8] = qHTS RealTime-Glo MT Cell Viability Assay in HepG2 cells - 32 hour (AID 1224877); note: nearly all actives have a fitted effect of over 55% in size
Summary of the method: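 Luminescence read-out: viable HepG2 cells reduce a prosubstrate to a NanoLuc substrate, giving a signal proportional to live cell number. Reads taken at 0, 8, 16, 24, 32 and 40 h of compound exposure at 37 C.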

[9] = A CellTox Green Cytotoxicity Assay to monitor cytotoxicity in HepG2 cells - 24 hour (AID 1224878); note: nearly all actives have a fitted effect of over 45% in size
Summary of the method: as §3

[10] = A CellTox Green Cytotoxicity Assay to monitor cytotoxicity in HepG2 cells - 40 hour (AID 1224879); note: nearly all actives have a fitted effect of over 40% in size
Summary of the method: as §3

Compound	Potency [1]	Potency [2]	Potency [3]	Potency [4]	max response [5] [%]	Potency [6]	Potency [7]	Potency [8]	Potency [9]	Potency [10]	Potency [5]
CCOP(=S)(Oc1ccc([N+](=O)[O-])cc1)c1ccccc1 (stereo not given)	inactive	inactive	inactive	inactive	9.18	inactive	inactive	inactive	inactive	inactive	–
O=S1(=O)OC(c2cc(Br)c(O)c(Br)c2)(c2cc(Br)c(O)c(Br)c2)c2ccccc21	inactive	inactive	inactive	inactive	11.5	inactive	inactive	inactive	inactive	inactive	–
CCOP(=S)(OCC)Oc1cc(Cl)c(Br)cc1Cl	inactive	inactive	inactive	inactive	-15.7	inactive	inactive	inactive	inactive	inactive	–
C=CC(=O)OC	inactive	inactive	inactive	inactive	0.596	inactive	inactive	inactive	inactive	inactive	–
Brc1ccccc1	inactive	inactive	inactive	inactive	-2.8	inactive	inactive	inactive	inactive	inactive	–
N#Cc1ccc(Cl)cc1	inactive	inactive	inactive	inactive	2.27	inactive	inactive	inactive	inactive	inactive	–
CCCCCCC#N	inactive	inactive	inactive	inactive	1.28	inactive	inactive	inactive	inactive	inactive	–
Cn1sc(Cl)cc1=O	inactive	inactive	inactive	inactive	-14	inactive	inactive	inactive	inactive	inactive	–
COc1cc(Cl)c(OC)cc1Cl	inactive	inactive	inactive	inactive	1.87	inactive	inactive	inactive	inactive	inactive	–
OCCCBr	inactive	inactive	inactive	inactive	-0.927	inactive	inactive	inactive	inactive	inactive	–
CCOC(=O)COc1cc(-c2nn(C)c(OC(F)F)c2Cl)c(F)cc1Cl	inactive	inactive	inactive	inactive	-5.9	inactive	inactive	inactive	inactive	inactive	–
C=C(C#N)CCC#N	inactive	inactive	inactive	inactive	5.63	inactive	inactive	inactive	inactive	inactive	–
O=S(=O)(Cl)c1ccccc1	inactive	inactive	inactive	inactive	11.8	inactive	inactive	inactive	inactive	inactive	–
C=CCN1CC[C@]23c4c5ccc(O)c4O[C@H]2C(=O)CC[C@@]3(O)[C@H]1C5	inactive	inactive	inactive	inactive	-0.323	inactive	inactive	inactive	inactive	inactive	–
CCCN(CCC)c1c([N+](=O)[O-])cc(S(C)(=O)=O)cc1[N+](=O)[O-]	inactive	inactive	15.5 µM (active)	inactive	–	inactive	inactive	inactive	inactive	inactive	15.5 µM (active)
CN1C(=O)NC(=O)C(C)(C2=CCCCC2)C1=O (stereo not given)	inactive	inactive	inactive	inactive	11.8	inactive	inactive	inactive	inactive	inactive	–
O=C(NCc1cccnc1)Nc1ccc([N+](=O)[O-])cc1	inactive	inactive	49 µM (active)	inactive	–	inactive	inactive	inactive	inactive	inactive	54.9 µM (active)
CCOc1ccc(C(C)(C)COCc2cccc(Oc3ccccc3)c2)cc1	inactive	inactive	inactive	inactive	11.2	inactive	inactive	inactive	inactive	inactive	–
ClC=C(Cl)Cl	inactive	inactive	inactive	inactive	18.6	inactive	inactive	inactive	inactive	inactive	–
CCO[C@H]1O[C@@H]2OC3(C)CC[C@H]4[C@H](C)CC[C@@H]([C@H]1C)[C@@]24OO3	inactive	inactive	inactive	inactive	-21.5	inactive	inactive	inactive	inactive	inactive	–
CC1C(=O)C[C@]2(C(C)C)C[C@H]12 (stereo not given in full)	inactive	inactive	inactive	inactive	9.37	inactive	inactive	inactive	inactive	inactive	–
c1ccoc1	inactive	inactive	inactive	inactive	-1.82	inactive	inactive	inactive	inactive	inactive	–

— PubChem BioAssay (Tox21)
